Experimental data published in ChEMBL document CHEMBL4888484, “Replenishing the malaria drug discovery pipeline: Screening and hit evaluation of the MMV Hit Generation Library 1 (HGL1) against asexual blood stage Plasmodium falciparum ,using a nano luciferase reporter read-out” (2022).
The whole screen tested about 150,000 compounds, of which about 540 (0.36%) showed an effect of 50% or more. The sample holds strong results, similar compounds and a random draw of the others, so the mix is not that of the screen.

These molecules were tested on Plasmodium falciparum (assay: Primary screen in NF54 nanoGlo assay, in single point, at 2uM, 72h; a lower Z score goes with more inhibition). Details: timepoint 72 hour.
Type: functional, Erythrocyte

Compound	% Inhibition	Z score
CCOC(=O)c1ccc(NC(=O)CC2CCC2)cn1	3%	-0.29
O=C(c1cccc(-c2noc(C3CCC3)n2)c1)N1CCN(c2ccccc2)CC1	-3%	0.4
CC[C@H]1CN(Cc2cccn2-c2nccs2)CCN1C	-2%	0.41
COc1ccc(OC)c2c(/C=C/c3c[nH]c4ccccc34)ccnc12	-8%	0.9
Cc1ccccc1Cn1cnc2c1c(=O)n(C1CC1)c(=O)n2-c1ccccc1C	5%	-0.48
Oc1ccc2cc(CN3CCC[C@H](CN4CCCC4)C3)ccc2c1	97%	-3
COc1ccc(CN2C(=O)c3cc(-c4ccc(OC)cc4)nn3C[C@@]2(C)C(=O)NCc2ccccc2)cc1	6%	-0.96
NC(=NCc1ccc(Cl)cn1)N1CCN(c2nccs2)CC1	-4%	0.42
CCOc1c(Br)cc(Cl)cc1NCC(=O)NC(=O)NCC(C)C	-7%	1.36
Cc1nc(NC(=O)NCCn2ncnn2)sc1C	31%	-4.22
Nc1c(Br)cc2oc(-c3ccc4ccccc4c3)nc2c1Br	36%	-1.3
Cc1cccc(CN(Cc2cccc(C)n2)C[C@H]2CCCCO2)n1	90%	-9.86
C[C@H]1Cc2ccccc2N1C(=O)Cn1cc(-c2ccn(C)n2)nn1	6%	-0.77
CCc1nccc(-c2nccn2CCOc2ccccc2F)n1	-5%	0.87
CC(C)(C)n1nc2nc(N3CCCC3)nc(-c3ccc(F)c(Cl)c3)c2c1N	-2%	0.26
COc1ccc(-c2c(-c3ccc(Cl)cc3)[nH]c3c2c(=O)[nH]c(=O)n3C)cc1	-5%	0.54
O=C(c1cccc2cc[nH]c12)N1C[C@@H]2[C@H](C1)[C@H]1CC[C@@H]2O1	18%	-1.92
O=C(COc1ccc(Cl)cc1)N1CC(=O)N2CCc3ccccc3[C@@H]2C1	-8%	1.08
CC(C)(C)OC(=O)CCc1cccnc1C(=O)O	-18%	1.85
Cc1nc(-c2ccccc2)cc(N2CCN(CCc3ccccc3)CC2)n1	0%	0
Cc1ccc(O)c(CNCC2(c3ccccc3Cl)CCOCC2)n1	98%	-10.48
Clc1cccc(CNCCCNc2ccncc2)c1Cl	67%	-8.81
Cc1ccc([C@H](C)NC(=O)CCc2ccc3[nH]cnc3c2)cc1	-2%	0.33
CCc1c(C)nn2c(c1C)c(-c1ccccc1)[n+]1c(C)c(CC)c(C)nc21	53%	-10.21
C[C@H](Nc1ccc(C#N)cn1)c1cccc(-n2cccn2)c1	0%	0.03
COCCCn1c(NS(=O)(=O)c2ccccc2)c(S(=O)(=O)c2ccc(C)cc2)c2nc3ccccc3nc21	43%	-9.12
C[C@H]1C(=O)N(C)C[C@@H](COc2ccccc2)N1C(=O)C1CCOCC1	-7%	0.87
O=C(CNC(=O)c1ccc(C(F)(F)F)cc1)Nc1cnc2c(c1)COCC2	34%	-4.64
Cc1cc(NC(=O)c2ccccn2)n(-c2nc3ccccc3o2)n1	89%	-10.15
O=S(=O)(CCCOc1ccccc1)NC[C@H]1CCCN1c1ccccc1	-13%	2.45
